Compounds without any hit were thinned out: in the full panel of roughly 79,000, 15% have a hit. The source made the active and inactive calls. Cut-off read from the data, not from the text of the source: active = growth inhibition above about 70%; inactive = the rest.
Experiments:
[1] = NCI Yeast Anticancer Drug Screen. Data for the rad52 strain (AID 147);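 note: 0% = growth of vehicle-treated control cultures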; settings: S. cerevisiae rad52 mutant growth inhibition, active compounds read high
In short: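 DNA repair-defective yeast; compound exposure; growth scored against vehicle controls.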

[2] = NCI Yeast Anticancer Drug Screen. Data for the wt1 strain (AID 149);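 note: 0% = growth of vehicle-treated wt1 cultures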; settings: S. cerevisiae wt1 strain (SPY 50644) growth inhibition, active compounds read high
In short: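 Each compound is tested on wt1 yeast and the loss of growth versus vehicle gives the inhibition value.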

[3] = NCI Yeast Anticancer Drug Screen. Data for the rad50EPP+ strain (AID 151);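 note: 0% = growth of vehicle-treated control cultures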; settings: S. cerevisiae rad50 mutant strain, active compounds read high
In short: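 rad50EPP+ yeast treated with test compounds. Readout: growth vs vehicle control.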

[4] = NCI Yeast Anticancer Drug Screen. Data for the mgt1 strain (AID 153); settings: S. cerevisiae mgt1 mutant growth inhibition, active compounds read high
In short: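 Growth inhibition relative to vehicle controls was scored for the mgt1 yeast strain after compound exposure.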

[5] = NCI Yeast Anticancer Drug Screen. Data for the rad50 strain (AID 155);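 note: 0% = growth of vehicle-only cultures of the same strain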; settings: S. cerevisiae rad50 strain growth inhibition, active compounds read high
In short: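 Vehicle-treated cultures provide the reference for the growth inhibition reported for compound-exposed, repair-deficient yeast.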

[6] = NCI Yeast Anticancer Drug Screen. Data for the mec2-1 strain (AID 157); settings: S. cerevisiae mec2-1 strain, active compounds read high
In short: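 Growth inhibition is read against vehicle-treated controls after compound exposure of the mec2-1 yeast strain, which is defective in DNA damage repair or cell cycle control.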

[7] = NCI Yeast Anticancer Drug Screen. Data for the rad14 strain (AID 159);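 note: 0% = growth of vehicle-treated control cultures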; settings: S. cerevisiae rad14 strain growth inhibition, active compounds read high
In short: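 Inhibition of growth is reported for a repair-deficient yeast mutant following compound treatment, calculated relative to cultures that received vehicle.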

[8] = NCI Yeast Anticancer Drug Screen. Data for the sgs1 mgt1 strain (AID 161);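 note: 0% = growth of cultures given vehicle only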; settings: S. cerevisiae sgs1 mgt1 strain, active compounds read high
In short: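 Growth of a repair-deficient yeast mutant was monitored after compound treatment and expressed as inhibition relative to vehicle-treated cultures.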

[9] = NCI Yeast Anticancer Drug Screen. Data for the CLN2oe strain (AID 163);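 note: 0% = growth of vehicle-only control cultures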; settings: S. cerevisiae CLN2oe strain, active compounds read high
In short: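 Compound-treated yeast; growth vs vehicle ctrl = % inhibition. Genetically altered strain (cell-cycle control).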

[10] = NCI Yeast Anticancer Drug Screen. Data for the cln2 rad14 strain (AID 165);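 note: 0% = growth equal to vehicle treated cultures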; settings: S. cerevisiae cln2 rad14 strain, active compounds read high
In short: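 Growth inhibition, relative to vehicle-treated controls, is the read-out. The test organism is a yeast strain with defined genetic alterations, cln2 rad14.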

[11] = NCI Yeast Anticancer Drug Screen. Data for the bub3 strain (AID 167); settings: S. cerevisiae bub3 mutant strain, active compounds read high
In short: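 Mutant yeast screening strain plus compound; vehicle-treated cultures serve as the 0% inhibition reference.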

[12] = NCI Yeast Anticancer Drug Screen. Data for the wt2 strain (AID 169); settings: S. cerevisiae wt2 strain growth inhibition, active compounds read high
In short: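 Compound exposure of yeast; growth compared with vehicle controls; inhibition reported.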

[13] = NCI Yeast Anticancer Drug Screen. Data for the mlh1 strain (AID 171);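 note: 0% = growth of vehicle-treated control cultures of the same strain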; settings: S. cerevisiae mlh1 strain growth inhibition, active compounds read high
In short: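 Compounds are applied to a genetically altered yeast strain, and its growth is compared with that of vehicle-treated cultures to give percent inhibition.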

[14] = NCI Yeast Anticancer Drug Screen. Data for the sgs1 strain (AID 173);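 note: 0% = growth of vehicle-only control cultures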; settings: S. cerevisiae sgs1 mutant, active compounds read high
In short: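 Compounds applied to genetically altered yeast; growth compared with vehicle-treated cultures to give % inhibition.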

[15] = NCI Yeast Anticancer Drug Screen. Data for the mlh1 rad18 strain (AID 175); settings: S. cerevisiae mlh1 rad18 strain growth inhibition, active compounds read high
In short: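 Cells of a genetically altered yeast strain, deficient in DNA damage repair, were treated with compound. Their growth was then compared with that of vehicle-treated cultures to give inhibition.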

[16] = at 5.0 µM (retest, dose inferred, filed as 0.5)
[17] = at 50.0 µM (retest, dose inferred, filed as 5.0)

Measured: growth inhibition

S=C(N/N=C(/c1ccccc1)c1ccccn1)N1CCCCCC1
inactive: [1]; at 1.2 µM 42% | [1]; at 3.7 µM 52% | [1]; at 11.0 µM 57% | [1]; at 33.0 µM 57% | [1]; at 100.0 µM 41% | [2]; at 1.2 µM -3% | [2]; at 3.7 µM 3% | [2]; at 11.0 µM 4% | [2]; at 33.0 µM 2% | [2]; at 100.0 µM -2% | [3]; at 1.2 µM 5% | [3]; at 3.7 µM 7% | [3]; at 11.0 µM 8% | [3]; at 33.0 µM 3% | [3]; at 100.0 µM 6% | [4]; at 1.2 µM -5% | [4]; at 3.7 µM -7% | [4]; at 11.0 µM 16% | [4]; at 33.0 µM -18% | [4]; at 100.0 µM -6% | [5]; at 1.2 µM 0% | [5]; at 3.7 µM 6% | [5]; [16] 5% | [5]; at 11.0 µM -20% | [5]; at 33.0 µM 4% | [5]; at 100.0 µM 8% | [6]; at 1.2 µM 1% | [6]; at 3.7 µM 0% | [6]; [16] 24% | [6]; at 11.0 µM 4% | [6]; at 33.0 µM 1% | [6]; at 100.0 µM 4% | [7]; at 1.2 µM -5% | [7]; at 3.7 µM -4% | [7]; at 11.0 µM -4% | [7]; at 33.0 µM -5% | [7]; at 100.0 µM -1% | [9]; at 1.2 µM 5% | [9]; at 3.7 µM 0% | [9]; at 11.0 µM 4% | [9]; at 33.0 µM -4% | [9]; at 100.0 µM 7% | [10]; [16] 18% | [11]; at 1.2 µM 4% | [11]; at 3.7 µM 16% | [11]; at 11.0 µM 22% | [11]; at 33.0 µM 13% | [11]; at 100.0 µM 2% | [12]; at 1.2 µM 5% | [12]; at 3.7 µM 7% | [12]; at 11.0 µM 12% | [12]; at 33.0 µM 10% | [12]; at 100.0 µM 5% | [13]; at 1.2 µM -3% | [13]; at 3.7 µM -2% | [13]; at 11.0 µM 4% | [13]; at 33.0 µM 1% | [13]; at 100.0 µM -1% | [14]; at 1.2 µM 4% | [14]; at 3.7 µM 10% | [14]; at 11.0 µM 11% | [14]; at 33.0 µM 10% | [14]; at 100.0 µM 7%
active: [5]; [17] 96% | [5]; at 50.0 µM 76.7% | [6]; [17] 97% | [6]; at 50.0 µM 80.5% | [8]; [16] 75% | [8]; [17] 96% | [8]; at 50.0 µM 85.4% | [10]; [17] 96% | [10]; at 50.0 µM 82.5% | [11]; [16] 95% | [11]; [17] 97% | [11]; at 50.0 µM 87.8% | [15]; [16] 93% | [15]; [17] 97% | [15]; at 50.0 µM 86.2%

Source: PubChem BioAssay (NCI)
